# PubChem BioAssay AID720533 (National Center for Advancing Translational Sciences (NCATS), 2013)
# “And” between values parts separate entries of the source, which are not always exact repeats. Identical values can stand only once. The campaign covered roughly 18,000 compounds. About 750 (4.2%) were called active. A call without a number means that no potency is given here. Roughly 13% stayed inconclusive and do not appear here. The call rests on the fitted dose curve; tested in HEK293 cells. Many of the other results were omitted from the sample, so actives are more common in it than they were. Some compounds were tested as several samples or in several runs, with calls that do not always agree.
# Assay: qHTS for Inhibitors of binding or entry into cells for Lassa Virus
# Details: Lassa virus pseudotyped entry inhibition, cell-based qHTS; series mostly up to 49.2 µM
# Potency means the concentration at half of the fitted maximal effect.
SMILES,"activity change, negative = inhibition",Potency
CCCCCCCC/C=C\CCCCCCCC(=O)OC[C@H](CO)OC(C)=O,inactive,
CN1CCC[C@@H]1CCO[C@](C)(c1ccccc1)c1ccc(Cl)cc1,inactive,
CC[C@@]12C=C(/C=C/c3ccccc3)[C@](CC)(C1)[C@H](c1ccccc1)CC2=O,inactive,
CC[C@]1(O)C[C@@H]2CN(CCc3c([nH]c4ccccc34)[C@@](C(=O)OC)(c3cc4c(cc3OC)N(C)[C@H]3[C@@](O)(C(=O)OC)[C@H](OC(C)=O)[C@]5(CC)C=CCN6CC[C@]43[C@@H]65)C2)C1,,inactive and 22.4 µM (active)
CNCC[C@H](Oc1ccc(C(F)(F)F)cc1)c1ccccc1,,inactive and 28.2 µM (active)
C[C@H]1Cc2c(-c3ccccc3)nc3c(c2CO1)CN(S(=O)(=O)c1ccc(Cl)c2nonc12)CC3,-12.5% [at 8.59 µM] (inactive),
Oc1ccc(Cl)c2c1CCC2,inactive,
CC(C)(O)CCC(O)[C@@](C)(O)C1CC[C@]2(O)C3=CC(=O)C4CC(O)C(O)C[C@]4(C)C3CC[C@]12C (some centres not stated),inactive,
CC(C)C[C@@H](CC(=O)N[C@@H](CCC(=O)O)CC(=O)O)NC(=O)[C@@H]1CCCC[C@H]1NC(=O)C[C@@H](NC(=O)C[C@H](CO)NC(=O)[C@@H]1CCCC[C@H]1N)C(C)C,inactive,
Nc1nc(-c2ccc3c(c2)C(=Cc2cc(Br)c(O)c(Br)c2)C(=O)N3)cs1,inactive,
O=C(NCc1ccco1)O[C@@H]1C(=O)c2cc(Br)ccc2O[C@H]1c1ccc2c(c1)OCO2,inactive,
COc1ccccc1-c1ccnc(-n2ncc(C(=O)NCCc3ccncc3)c2C)n1,inactive,
CCCCCC(=O)N1C[C@H](n2cc(COC(=O)c3ccccc3)nn2)[C@@H](O)C[C@H]1c1ccc(Cl)cc1,inactive,
COc1cccc(CN2CCC3(CC2)c2ccccc2[C@@H](NC(=O)c2ccccc2OC)[C@@H]3O)c1,inactive,
O=S(O)CNc1ccc(S(=O)(=O)c2ccc(NCS(=O)O)cc2)cc1,inactive,
NC(=O)C(=O)N/N=C/c1ccc([N+](=O)[O-])o1,inactive,
COc1ccc(O[C@H]2C=C[C@@H](c3ccccc3)O[C@H]2COC(=O)CCC(C)=NOC[C@@H](C)[C@H](OCc2ccccc2)C(C)C)cc1,-27.6% [at 8.59 µM] (inactive),
CCC1CN(CCNC(=O)c2cccc(C)n2)Cc2cc(OC)ccc2O1 (configuration not stated),inactive,
O=c1c(O)c(-c2ccc(O)cc2)oc2ccccc12,inactive,
CCS(=O)(=O)N(C)[C@@H]1c2cc(C#N)ccc2OC(C)(C)[C@H]1O,inactive,
C=C1/C(=C\C=C2\CCCC3(C)C2CCC3C(C)/C=C/C(O)C2CC2)CC(O)CC1O (configuration not stated),,10 µM (active)
C=CCOC(=O)C(=C)C,inactive,
C[C@@H]1CC[C@H]2C(=O)N(Cc3ccc(Cl)cc3)C[C@@H](O)CN2[C@@H]1c1cccc(Br)c1,6.98% [at 8.59 µM] (inactive),
CC(C)C[C@@H](CC(=O)N[C@@H](CCC(=O)O)CC(=O)O)NC(=O)[C@@H]1CCCC[C@H]1NC(=O)C[C@@H](NC(=O)C[C@H](Cc1c[nH]c2ccccc12)NC(=O)[C@@H]1CCCC[C@H]1N)C(C)C,inactive,
OCCN1CCN(CC/C=C2\c3ccccc3Sc3ccc(C(F)(F)F)cc32)CC1,inactive,
Nc1nc2[nH]c(=O)c(=O)[nH]c2c(=O)[nH]1,inactive,

SMILES,"activity change, negative = inhibition",Potency
CCCC[C@]12Cc3cc(C#N)ccc3[C@H](O1)c1c(cc(-c3ccccc3)oc1=O)O2,20.3% [at 8.59 µM] (inactive),
CCCCC[C@H](O)/C=C/[C@@H]1[C@@H](CC(=O)CCC(=O)O)[C@@H](O)C[C@H]1O,inactive,
COc1ccc([C@@H](NC(=O)C(F)(F)F)C2CCCC=C2c2ccccc2)cc1OC (some centres not stated),-11.1% [at 8.59 µM] (inactive),
CCCCN1CC(COCc2ccccc2)OCCS1(=O)=O (configuration not stated),inactive,
CC(C)c1ccc2c(c1)c(SC(C)(C)C)c(CC(C)(C)C(=O)O)n2Cc1ccc(Cl)cc1,,25.1 µM (active)
O=C(/C=C/c1cccc(F)c1)NC1CC1,inactive,
COc1ccc(C2CC(=O)Oc3ccc(C(C)(C)C)cc32)cc1 (configuration not stated),inactive,
CC(C)[C@@H](CC(=O)N[C@@H]1CCNC[C@H]1C(=O)N[C@H](CC(=O)N[C@@H](CCC(=O)O)CC(=O)O)Cc1ccccc1)NC(=O)C[C@H](CO)NC(=O)[C@@H]1CNCC[C@H]1N,inactive,
C[C@@]12CC[C@H]3[C@@H](CC[C@]4(O)C[C@H](O)CC[C@@]34C=O)[C@]1(O)CC[C@@H]2C1=CC(=O)OC1,,1.26 µM (active)
CC(C)[C@@H](CO[Si](C)(C)C(C)(C)C)N1C[C@@H](N2CCCC2)CS1(=O)=O,inactive,
COc1ccc(C2=C(N3CCc4ccccc43)C(=O)NC2=O)cc1,inactive,
CCc1noc(C)c1C(=O)NCCN1Cc2cc(OC)ccc2OC(CC)C1 (configuration not stated),inactive,
O=c1cc(-c2ccc(O)cc2)oc2c([C@@H]3O[C@H](CO)[C@@H](O)[C@H](O)[C@H]3O)c(O)cc(O)c12,inactive,
O=C(CCN1Cc2ccccc2OC(c2ccccc2)C1)N[C@@H]1CS(=O)(=O)C[C@H]1O (some centres not stated),inactive,
CC[C@H](C)[C@H](NC(=O)[C@@H](N)CCC(=O)O)C(=O)N[C@@H](CC(C)C)C(=O)N[C@@H](CC(=O)O)C(=O)N[C@H](C(=O)N1CCC[C@H]1C(=O)N[C@@H](CO)C(=O)N[C@H](C(=O)O)[C@@H](C)O)C(C)C,inactive,
COc1ccc(NC(=O)C[C@H]2C(=O)N(CCc3ccccc3)C[C@@H]2C)cc1,inactive,
CC(=O)OCC(COC(C)=O)OC(C)=O,inactive,
CN[C@@H]1[C@@H](O)[C@@H](O[C@@H]2[C@H](O)[C@H](O[C@H]3OC(CN)=CC[C@H]3N)[C@@H](N)C[C@H]2N)OCC1(C)O (some centres not stated),inactive,
C#C[C@]1(O)CC[C@H]2[C@@H]3CCC4=CC(=O)CC[C@@H]4[C@H]3CC[C@@]21CC,inactive,
O=C(NCC1Cc2cc(F)cc(-c3cnccn3)c2O1)C1COc2ccccc2O1 (configuration not stated),inactive,
CC(C)=CCC[C@]1(C)[C@@H](CC=C(C)C)C[C@@]2(CC=C(C)C)C(=O)[C@]1(C(=O)C(C)C)C(=O)C(CC=C(C)C)=C2O,,12.6 µM (active)
O=C(/C=C/c1ccccc1)c1ccccc1O,inactive,
COc1ccc(CC2c3cc(OC)c(OC)cc3CC[N+]2(C)CCC(=O)OCCCCCOC(=O)CC[N+]2(C)CCc3cc(OC)c(OC)cc3C2Cc2ccc(OC)c(OC)c2)cc1OC (configuration not stated),inactive,
N#Cc1c(Cl)c(Cl)c(Cl)c(C#N)c1Cl,,2.24 µM (active)
O=C(OCc1ccccc1)c1ccc(O)cc1,inactive,
CC(C)c1cnc(NC(=O)Cc2ccccc2)s1,inactive,

SMILES,"activity change, negative = inhibition",Potency
CCN(CC)CCCC(C)Nc1ccnc2cc(Cl)ccc12 (configuration not stated),inactive,
C[C@H]1Cc2c(COc3ccccc3)nc3c(c2CO1)CN(C(=O)Nc1cccc(C#N)c1)CC3,-15.7% [at 8.59 µM] (inactive) and -11.7% [at 8.59 µM] (inactive),
NS(=O)(=O)c1ccc(N=Nc2c(O)[nH]c3cccc(CCc4ccncc4)c23)cc1,inactive,
C/C(Nc1ccc2oc(=O)ccc2c1)=C1/C(=O)CC2[C@@H]1C2(C)C (some centres not stated),inactive,
CC[C@H]1CN2CCc3cc(OC)c(OC)cc3[C@@H]2C[C@@H]1C[C@H]1NCCc2cc(OC)c(OC)cc21,,0.1 µM (active)
CC(=O)c1c(O)c(C)c(O)c(Cc2c(O)c3c(c(C(=O)/C=C\c4ccccc4)c2O)OC(C)(C)C=C3)c1O,,15.8 µM (active)
COC(=O)C12C[C@H](C)C3C(C)C(c4ccccc4C31)N2C(=O)C(F)(F)F (some centres not stated),4.09% [at 8.59 µM] (inactive),
Cc1ccc(-c2ccc(CN3C(C(C)C)C(=O)N(Cc4cn(CCC5OCCCO5)nn4)CCS3(=O)=O)cc2)cc1 (configuration not stated),inactive,
CN1CCCC1CCO[C@@](C)(c1ccccc1)c1ccc(Cl)cc1 (some centres not stated),,12.6 µM (active)
Cc1c2ccc(N(C)c3ccnc(Nc4cccc(S(N)(=O)=O)c4)n3)cc2nn1C,inactive,
CN1CC(O)c2cc(N=NC(N)=O)c(O)cc21 (configuration not stated),inactive,
CCC1CN(CCNC(=O)c2ccsc2)Cc2cc(OC)ccc2O1 (configuration not stated),inactive,
CN(Cc1cccc2ncccc12)C(=O)c1cnn(-c2nccc(-c3ccccc3F)n2)c1C1CC1,,12.6 µM (active)
CC1=C(/C=C/C(C)=C/C=C/C(C)=C/C=C/C=C(C)/C=C/C=C(C)/C=C/C2=C(C)CCCC2(C)C)C(C)(C)CCC1,inactive,
C=C(C(C)=O)C(O)c1cccs1 (configuration not stated),inactive,
CO[C@H]1C=CO[C@@]2(C)Oc3c(C)c(O)c4c(O)c(c(/C=N/N5CCN(C)CC5)c(O)c4c3C2=O)NC(=O)/C(C)=C\C=C[C@H](C)[C@H](O)[C@@H](C)[C@@H](O)[C@@H](C)[C@H](OC(C)=O)[C@@H]1C,inactive,
C=CC1=C2C=C(C3CC3)N(C(CO)CO)C=C2C(=O)C(C)(OC(=O)c2ccco2)C1=O (configuration not stated),4.32% [at 8.59 µM] (inactive),
Cc1cccc(CNC(=O)c2cnn(-c3nccc(-c4ccccc4F)n3)c2C2CC2)n1,inactive,
CC1C(O)CC2C(C(=O)O)=CO[C@@H](O[C@H]3OC(CO)C(O)C(O)C3O)C21 (some centres not stated),inactive,
COc1ccc(C[C@H](N)C(=O)N[C@@H]2[C@H](O)[C@H](n3cnc4c(N(C)C)ncnc43)O[C@@H]2CO)cc1,,2.51 µM (active)
CC(=O)Oc1ccccc1C(=O)Nc1ncc([N+](=O)[O-])s1,,7.94 µM (active)
COC1=C[C@H](C(=O)N[C@H]2CCCC[C@H]2NC(C)=O)[C@H](C)[C@@H](c2ccccc2)CC1=O,-1.51% [at 8.59 µM] (inactive),
CCCCCCc1cc2cc(OC)c(OC)cc2c2c(C(=O)OC)c(C(=O)OC)c(C(=O)OC)n12,-14.4% [at 8.59 µM] (inactive),
O=C(C1CCCCC1)N1C[C@H](O)[C@H](n2cc(-c3ccc(F)cc3)nn2)C[C@@H]1c1ccccc1,inactive,
C=C(CCN1C=C(C(=O)OCC)C(c2ccccc2)NC1=O)OC (configuration not stated),-11% [at 8.59 µM] (inactive),
